# Laboratory results as given in PubChem BioAssay (Tox21).
# Inconclusive results are not listed. The source made the active and inactive calls. The call rests on the fitted dose curve; in most records, active means well fitted cell-killing curve with a large enough effect in the repeat runs; inconclusive means weak or mixed curves, or effect the other way; inactive means flat fitted curve, though single readings scatter.
# Assay: qHTS assay to identify small molecule agonists of the estrogen receptor beta (ER-beta) signaling pathway - cell viability counter screen (AID 1259380); further: nearly all actives have a fitted effect of over 30% in size
# Details: ER-beta-bla HEK293T viability, CellTiter-Glo luminescence, 16 h; series mostly up to 92.4 µM; activity change, negative = cytotoxicity: at the top concentration
# Source text: National Center for Advancing Translational Sciences [NCATS]
# NIH Chemical Genomics Center [NCGC]
# U.S. Environmental Protection Agency [EPA]
# National Institutes of Environmental Health Sciences [NIEHS]
# National Toxicology Program [NTP]
# U.S. Food and Drug Administration [FDA]
# Estrogen receptor (ER), a nuclear hormone receptor, plays an important role in development, metabolic homeostasis and reproduction. Two subtypes of ER, ER-alpha and ER-beta, have similar expression patterns with some uniqueness in both types. Endocrine disrupting chemicals (EDCs) and their interactions with steroid hormone receptors like ER causes disruption of normal endocrine function. To identify the compounds that activate ER signaling, an ER beta-UAS-bla GripTite cell line (Life Technologies, Madison, WI, USA) containing a beta-lactamase reporter gene under the control of an UAS response element was used to screen Tox21 10K compound library. The cytotoxicity of the Tox21 compound library against the ER-beta-bla cell line was tested in parallel by measuring the cell viability using CellTiter-Glo assay in the same wells.
# Tox21 Assay Protocol Summary:
# ER-beta-UAS-bla HEK293T cells were dispensed at 2,000 cells/5 uL of assay medium containing 2% charcoal stripped FBS per well into black wall/clear-bottom 1536-well plates using a Multidrop Combi (ThermoFisher Scientific, Waltham, MA) dispenser. After the assay plates were incubated at a 37C and 5% CO2 for 6 hr, 23 nL of compounds dissolved in DMSO, positive controls or DMSO only was transferred to the assay plate by a Pintool station (Kalypsys, San Diego, CA). The plates were incubated at 37C and 5% CO2 for 16 hr. Then 1 uL of LiveBLAzerTM B/G FRET substrate was added using a BioRAPTR FRD (Flying Reagent Dispenser, Aurora Discovery, San Diego, CA) and then the plates were incubated at room temperature for 2 hours, and fluorescence intensity was measured by an Envision plate reader (PerkinElmer, Shelton, CT). For cell viability readout that measures cytotoxicity, 4 uL/well of CellTiter-Glo reagent was added into the assay plates using a FRD. After 30 min incubation at room temperature, the luminescence intensity in the plates was measured using a ViewLux (PerkinElmer) plate reader.
# On the % scale 0 is the no-effect control and ±100 the full control effect; potency means the concentration at half of the fitted maximal effect.
Compound,"activity change, negative = cytotoxicity",Potency
CC(Cl)(Cl)[N+](=O)[O-],3.05% (inactive),
C#CCN1C(=O)COc2cc(F)c(N3C(=O)C4=C(CCCC4)C3=O)cc21,3.73% (inactive),
CCCSP(=S)(OCC)Oc1ccc(Cl)cc1Cl (stereo not given),-12.8% (inactive),
NC(=S)C(N)=S,-6.81% (inactive),
Fc1ccc(C2(Cn3cncn3)OC2c2ccccc2Cl)cc1 (stereo not given),,17.2 µM (active)
CCN(CC)C(C)C(=O)c1ccccc1 (stereo not given),4.72% [at 42.5 µM] (inactive),
OC(Cn1cncn1)(c1ccc(F)cc1)c1ccccc1F (stereo not given),-10.7% (inactive),
CCOP(=S)(OCC)Oc1cc(-c2ccccc2)on1,-23.7% (inactive),
CSc1ccc(C(=O)C(C)(C)N2CCOCC2)cc1,3.6% (inactive),
CN1C(=S)CN=C(c2ccccc2)c2cc(Cl)ccc21,6.24% [at 42.5 µM] (inactive),
ClC(Cl)Br,7.63% (inactive),
Cc1nnc2n1-c1sc(CCC(=O)N3CCOCC3)cc1C(c1ccccc1Cl)=NC2,-0.419% [at 42.5 µM] (inactive),
NC(=O)O,-0.34% (inactive),
Oc1c(Cl)cccc1Cl,2.08% (inactive),
COCC(=O)N(c1c(C)cccc1C)N1CCOC1=O,7.8% (inactive),
CCC(Cl)[N+](=O)[O-] (stereo not given),4.19% (inactive),
NC(=O)c1cc([N+](=O)[O-])cc([N+](=O)[O-])c1,-7.01% [at 42.5 µM] (inactive),
CC1(C(=O)Nc2ccc(O)c(Cl)c2Cl)CCCCC1,-6.9% (inactive),
CC(COc1ccc(Oc2ccccc2)cc1)Oc1ccccn1 (stereo not given),15% (inactive),
CCOP(=S)(OCC)SCSc1ccc(Cl)cc1,1.19% (inactive),

Compound,"activity change, negative = cytotoxicity",Potency
CC(C)(C)NCC(O)c1cc(Cl)c(N)c(Cl)c1 (stereo not given),1.3% [at 42.5 µM] (inactive),
OC(c1ccccc1)(c1ccccc1)C1CCNCC1,-3.71% [at 42.5 µM] (inactive),
O=C(O)c1cccc(Cl)c1,-11.2% (inactive),
CCCCC(=O)Cl,6.3% (inactive),
CCC(=O)C(CCN(C)C)(c1ccccc1)c1ccccc1,1.84% [at 42.5 µM] (inactive),
COC(=O)C(c1ccccc1)C1CCCCN1 (stereo not given),9% (inactive),
N#CCCC#N,-3.37% (inactive),
COP(N)(=S)Oc1ccccc1C(=O)OC(C)C (stereo not given),1.44% (inactive),
CC1CCC(=O)O1 (stereo not given),4.04% (inactive),
CC(C1CC1)C(O)(Cn1cncn1)c1ccc(Cl)cc1 (stereo not given),-14% (inactive),
CCOC(=O)NC(=S)Nc1ccccc1NC(=S)NC(=O)OCC,-5.28% (inactive),
C(CCOCC1CO1)COCC1CO1 (stereo not given),4.18% (inactive),
COc1cc(OC)nc(Sc2cccc(Cl)c2C(=O)O)n1,7.32% (inactive),
CC(C)(C)C(=O)C(Oc1ccc(Cl)cc1)n1cncn1 (stereo not given),-3.46% (inactive),
CS(=O)(=O)c1cc(C(F)(F)F)ccc1C(=O)c1cnoc1C1CC1,-3.31% (inactive),
CN(C)CCc1ccc(O)cc1,10.7% [at 42.5 µM] (inactive),
O=CNC(N1CCN(C(NC=O)C(Cl)(Cl)Cl)CC1)C(Cl)(Cl)Cl (stereo not given),-2.99% (inactive),
CCC1(c2ccccc2)C(=O)NC(=O)NC1=O,9.2% (inactive),
N#CCNCC#N,-1.94% (inactive),
Cc1cccc(C#N)c1,3.25% (inactive),
